The campaign covered roughly 52,000 compounds. About 4,300 (8.3%) were called active. Shown is part of a subset that was picked to be rich in actives. Values without a mark were called inactive. Cut-off read from the data, not from the text of the source: active = survival mostly below about 52% (no sharp cut-off); inactive = mostly above about 56%.

The assay relates to DeltatarO mutant. Description: S. aureus survival, RN4220 and DeltatarO strains – OD600, teichoic acid synthesis inhibitors, primary screen (AID 463173). The settings on record: S. aureus RN4220 wild type/DeltatarO growth, OD600, 18 h, hits give low values, screened at 18.75 µg/mL (by protocol).
With `Cc1cc(C)cc(OCCCn2c(-c3ccc(Cl)cc3)nc3ccccc3c2=O)c1`, the survival is 58%.

With `Nc1ccc(N2CCOCC2)cc1C(F)(F)F`, the survival was 80%.

For `Cc1nn(-c2ccccc2)c(-n2cccc2)c1C(=O)NCCCN1CCN(c2ccccc2F)CC1`, the survival is 63%.

Take `Brc1ccc(-c2nc3ccccn3c2Nc2ccc3c(c2)OCCO3)o1`: the survival was 85%.

As for `CCCCC12CN3CC(C)(CN(C1)C3c1cc(Br)ccc1O)C2=O` (centres undefined), the survival was 72%.

As to `C=CCn1c(Br)nc2c1c(=O)n(C)c(=O)n2C`, the survival is 73%.

Take `CCc1ccc(CNC(=O)CN2C(=O)CCn3nc(-c4cn(C)c5ccccc45)cc32)cc1`: the survival is 81%.

With `Cc1ccc(C)c(CN2C(=O)c3ccccc3S(=O)(=O)c3ccc(C(=O)Nc4ccccc4C(F)(F)F)cc32)c1`, the survival was 84%.

As for `O=C(Cn1nc(Cc2ccncc2)c2ccccc2c1=O)Nc1cccc(C(F)(F)F)c1`, the survival was 71%.

With `Cc1nc2sc(C(=O)Nc3ccc(F)cc3)c(N)c2c(-c2ccc(Br)cc2)c1C(=O)Nc1ccc(Cl)cc1`, the survival was 80%.

Regarding `COc1cc(C2CC(=O)N(c3ccc(C)c(Cl)c3)C3=C2C(=O)OC3)cc(OC)c1OC` (centres undefined), the survival was 72%.

As for `CC1(C)CC(=O)C=C(NCC(O)c2ccccc2)C1` (centres undefined), the survival was 102%.

As for `CC(=O)c1cc(-c2ccc(F)cc2)n(CC(=O)NCc2ccc(C)cc2)c1C`, the survival is 99%.

Turning to `COc1ccc(CCC(=O)NCc2ccc3c(c2)CCN3C(=O)c2ccc(Cl)cc2)cc1`, the survival is 89%.

In the case of `N/C(=N/OC(=O)c1ccccc1)c1ccccn1`, the survival was 87%.

On to `CCn1c2ccccc2c2cc(NC(=O)COc3cc(C)c(Cl)c(C)c3)ccc21`, for which the survival was 50% (active).

As for `Cc1ccc(NC(=O)CSc2nc(-c3ccco3)cc(C(F)(F)F)n2)cc1`, the survival is 129%.

As for `Cc1cc(C)n(-c2nc3ccccc3nc2Nc2ccc(N(C)C)cc2)n1`, the survival was -2% (active).

As to `Cc1cccc(N2CCN(C(=O)c3cc4c(=O)oc5ccccc5c4s3)CC2)c1C`, the survival was 66%.

Turning to `Clc1ccc(Nc2nc(-c3ccccc3)c3cc(Cl)ccc3n2)cc1`, the survival was 54%.

On to `CCCc1nn2c(=O)cc(COC(=O)c3ccco3)nc2s1`, for which the survival is 77%.

As for `CCCOc1ccc(-c2nc(SC)[nH]c(=O)c2C#N)cc1OC`, the survival is 79%.

Consider `COc1cc([N+](=O)[O-])ccc1NC(=O)N1CCN(c2cc(-c3noc(C)n3)ccc2C)CC1`, for which the survival was 94%.

As to `CCCn1cc(S(=O)(=O)c2cccc(Cl)c2)c(=O)c2cc(F)c(N3CCOCC3)cc21`, the survival was 74%.

Take `COC(=O)NCC(c1cccnc1)N1CCN(c2ccc(F)cc2)CC1` (centres undefined): the survival is 83%.

In the case of `O=C(NC1CC1)C1CCN(C(=O)c2ccc(Cl)cc2)CC1`, the survival is 86%.

As to `CCc1ccc(-n2c(=O)c3ccc(C(=O)NCCc4ccccc4)cc3n(CC(N)=O)c2=O)cc1`, the survival was 86%.

For the compound `COC(=O)c1sccc1S(=O)(=O)N(CC(=O)Nc1cc(F)ccc1F)c1ccc(C)c(C)c1`, the survival was 128%.

Consider `CCOc1ccc(OCC)c(NC(=O)c2csc3c2CCCC3)c1`, for which the survival is -2% (active).

For `Cc1cccc2c1-c1sc(C(=O)NCc3ccccc3Cl)cc1CO2`, the survival was 55%.

As for `O=S(=O)(NCc1csc(-c2ccccc2)n1)c1cccc(F)c1`, the survival is 79%.

As to `O=C(NCc1ccc(F)cc1)C(=O)NCC(c1ccco1)S(=O)(=O)c1cccs1` (centres undefined), the survival was 8% (active).

For the compound `COc1ccc(CCNC(=O)c2cn(C)c3ccc(S(=O)(=O)N(C)C)cc3c2=O)cc1OC`, the survival was 84%.

In the case of `Cc1ccc2onc(CC(=O)N(C)c3ccccc3)c2c1`, the survival is 52%.

As to `CCc1ccc(NC(=O)Cn2c(=O)n(CCCCC(=O)NCc3ccc4c(c3)OCO4)c(=O)c3ccccc32)cc1`, the survival was 87%.

Consider `CCc1ccc(-n2c(=O)c3cccnc3n2CC(=O)N(CC)c2cccc(C)c2)cc1`, for which the survival is 94%.

With `COc1ccccc1NC(=O)c1sc2nc(-c3cc4cc(Cl)ccc4oc3=O)[nH]c(=O)c2c1C`, the survival was 45% (active).

For the compound `O=C(O)c1ccccc1SC1CC(=O)N(c2ccc(N3CCCCC3)cc2)C1=O` (centres undefined), the survival is 90%.

On to `Cc1c(/C=C(\C#N)C(=O)Nc2cccc(Cl)c2)c2ccccc2n1Cc1ccccc1Cl`, for which the survival was 123%.

Regarding `CCOC(=O)c1ccc(N2C(=O)c3n[nH]c(-c4cccs4)c3C2c2ccc(CC)cc2)cc1` (centres undefined), the survival was 99%.

As to `CCCSCCCNC(=O)C1CCN(c2nc3ccccc3nc2C(F)(F)F)CC1`, the survival is 0% (active).

In the case of `COc1ccc(CNC(=O)c2ccc(NC(=O)N3CCSc4ccccc43)cc2)cc1`, the survival was 56%.

For `O=C(Nc1ccc2c(c1)N(C1CCCC1)C(=O)c1ccccc1S2)c1ccccc1`, the survival was 60%.

Regarding `CC1CCC(NC(=O)c2ccc3c(c2)N(Cc2ccccc2F)C(=O)c2ccccc2S3(=O)=O)CC1` (centres undefined), the survival was 74%.

Regarding `c1ccc(N2CCN(N=C3c4ccccc4-c4ccccc43)CC2)nc1`, the survival is 18% (active).

Regarding `Cc1ccc(OCCn2cc(C(=O)c3cccs3)c3ccccc32)cc1`, the survival is 69%.

For the compound `O=C(O)C(Cc1c[nH]c2ccccc12)Nc1ncnc2c1oc1ccccc12` (centres undefined), the survival was 76%.

Regarding `CN1C(=O)Cc2cc(S(=O)(=O)CCC(=O)N3CCN(c4cccc(Cl)c4)CC3)ccc21`, the survival is 62%.

Take `COc1cccc(CNC(=O)c2ccc3c(Cl)c4c(nc3c2)CCCC4)c1`: the survival is 49% (active).

As for `CCCCNC(=O)C1CCN(S(=O)(=O)c2ccc3c(ccn3CC)c2)CC1`, the survival was 99%.

Turning to `O=C(Cn1c(SCCOc2ccccc2Cl)nc2ccccc21)N1CCOCC1`, the survival is 39% (active).

For `CCCCNc1nc2c(c(=O)n(Cc3ccc(Cl)cc3)c(=O)n2C)n1C`, the survival is 56%.

For `Cc1ccc(-n2nnc(-c3nc(-c4cccs4)no3)c2N)c(C)c1`, the survival was 101%.

Turning to `Cc1cccc(C(c2sc3nc(-c4ccco4)nn3c2O)N2CCN(Cc3ccccc3)CC2)c1` (centres undefined), the survival is 94%.

As for `CCc1ccc(CNc2ncc(-c3cccc(OC)c3)n2C)cc1`, the survival is 8% (active).

For `N#CSc1cnc(NC2CCCCC2)s1`, the survival is 1% (active).

Take `CCOc1ccc(CNC(=O)c2sc3nc(C)cc(C)c3c2-n2cccc2)cc1`: the survival is 75%.

Turning to `COC(=O)c1sc(-c2ccccc2)cc1NC(=O)Nc1ccc(Cl)cc1`, the survival was 11% (active).

Regarding `CCOc1ccccc1Nc1nc2ccccc2nc1NS(=O)(=O)c1ccc(Cl)cc1`, the survival is 79%.

Turning to `CCCN1C(C(=O)c2ccccc2)=C(OC(=O)COc2ccc(C)cc2)c2ccccc2S1(=O)=O`, the survival is 19% (active).

Turning to `O=C(CSc1ncn(-c2ccccc2)n1)c1ccc(Cl)cc1`, the survival is 74%.

Turning to `NC(=O)c1ccc(NC(=O)C2CCN(S(=O)(=O)Cc3ccccc3)CC2)cc1`, the survival was 87%.

As to `COc1cccc(Cn2nnc(C(=O)Nc3cc(C)ccc3C)c2N)c1`, the survival was 100%.

Turning to `COc1ccc2nc(N(Cc3cccnc3)C(=O)COc3ccccc3)sc2c1`, the survival is 90%.

Consider `Cc1ccc(C)c(CNC(=O)c2sc3ncnc(N(C)C4CCCCC4)c3c2C)c1`, for which the survival is 115%.

For the compound `CCOC(=O)c1ccc(NC(=O)c2ccc3c(c2)c(C)c(C)n3Cc2ccc(F)cc2)cc1`, the survival was 91%.

Regarding `Cc1ccc(CN(C(=O)Nc2cccc(Cl)c2)c2ccccn2)cc1`, the survival was 40% (active).

Take `O=C(Cn1cnc2ccccc2c1=O)NCCC(=O)Nc1ccc(F)cc1`: the survival is 85%.

As for `CCSc1nc(=O)c2c(n1C)NC(=O)CC2c1ccc(O)cc1OC` (centres undefined), the survival was 57%.

With `COC(=O)c1c(NC(=O)Nc2ccc(Cl)cc2)sc(C)c1C`, the survival is 74%.

On to `COc1ccc(Cl)cc1Nc1cc(C)nc2nc(-c3ccccc3C)nn12`, for which the survival was 70%.

For the compound `Cc1cccc(NC2=CC(c3cccc(Br)c3)N(c3cccc(C)c3)C2=O)c1` (centres undefined), the survival is 137%.

Turning to `CCOc1ccc(Cn2nnc(C(=O)Nc3cccc(SC)c3)c2N)cc1`, the survival was 30% (active).

In the case of `COc1cccc(NC(=O)c2c(C)nn(-c3cccc(C)c3)c2-n2cccc2)c1`, the survival is 8% (active).

On to `COCCNC(=O)c1ccc2nc(CCc3ccccc3)oc2c1`, for which the survival was 112%.

As to `CCCn1c(N)nc2c1c(=O)[nH]c(=O)n2C`, the survival was 71%.

`CCOC(=O)c1ccc(N2C(=O)c3n[nH]c(-c4ccco4)c3C2c2ccc(C)cc2)cc1` (centres undefined): the survival was 69%.

Take `COc1ccc2nc(NC(=O)c3nc(SCc4ccc(F)cc4)ncc3Cl)sc2c1`: the survival is 53%.

For `CCc1ccc(NC(=O)Cn2c(=O)n(Cc3ccc(C)cc3)c(=O)c3cccnc32)cc1`, the survival was 88%.

With `CCCCNC(=O)c1cnc2c(-c3ccc(OCC)c(OCC)c3)c(C)nn2c1-c1ccccc1`, the survival is 73%.

For `Cc1ccc(CNC(=O)CCCN2C(=O)COc3ccc(C)cc32)cc1`, the survival is 85%.

As for `CCCOc1ccc(CNC(=O)c2oc3ccc4c(c3c2C)C(=O)CC(C)(CC)O4)cc1` (centres undefined), the survival was 68%.

As to `CCC1CCCCN1S(=O)(=O)c1ccc(C(=O)Nc2sc3c(c2C(N)=O)CCC3)cc1` (centres undefined), the survival was 68%.

Take `CCOC(=O)c1c(NC(=O)c2cc(CC)on2)sc(C)c1C`: the survival was 144%.

On to `Cc1ccccc1-c1nc(CS(=O)CC(=O)N2CCN(c3cc(Cl)ccc3C)CC2)c(C)o1` (centres undefined), for which the survival is 30% (active).

Take `CCOC(=O)c1c(C)oc2nc(C)nc(NCC3CCN(Cc4ccccc4C)CC3)c12`: the survival is 86%.

`CCOc1ccc(Nc2nc3ccccc3c3nnc(CC)n23)cc1`: the survival was 62%.

For the compound `Cc1cc(C)cc(NC(=O)c2ccc3c(c2)nnn3C2CCCC2)c1`, the survival is 128%.

`CC(C)c1noc(-c2ccccc2OCC(=O)Nc2ccc([N+](=O)[O-])cc2)n1`: the survival is 61%.

The values above are taken from PubChem BioAssay AID463173 (ICCB-Longwood Screening Facility, Harvard Medical School, 2010).
